Rows were chosen to be rich in hits. Some 6.2% of all compounds tested hit in one or more screens of this group.
AHR activator = activators of human aryl hydrocarbon receptor; AHR-responsive luciferase reporter cells, luminescence; activation, % at 5 µM; actives 2.5% (n = 320,000); in the data active = activation above about 47%
NTR1 agonist = agonists of human neurotensin receptor NTR1; P30989; NTR1-U2OS beta-arrestin-GFP spot imaging, agonist mode; activation, % at 20 µM; actives 0.17% (n = 330,000);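 active = activation at or above 40% of the spot to cytoplasm intensity ratio, with at least 20 cells analyzed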
Target sequence (P30989 whole entry, looked up): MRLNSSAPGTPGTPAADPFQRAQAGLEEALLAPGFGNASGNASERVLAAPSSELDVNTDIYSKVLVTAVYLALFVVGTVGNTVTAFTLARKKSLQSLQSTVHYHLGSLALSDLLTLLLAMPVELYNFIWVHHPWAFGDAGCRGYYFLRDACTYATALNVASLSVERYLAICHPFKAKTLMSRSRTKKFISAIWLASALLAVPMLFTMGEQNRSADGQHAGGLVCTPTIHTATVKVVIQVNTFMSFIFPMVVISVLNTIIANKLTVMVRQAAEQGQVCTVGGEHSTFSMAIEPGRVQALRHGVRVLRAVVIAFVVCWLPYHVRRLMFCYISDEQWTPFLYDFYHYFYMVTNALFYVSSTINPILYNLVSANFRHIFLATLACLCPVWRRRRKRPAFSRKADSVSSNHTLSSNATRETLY
GRIN3A LBD mod = NR3A (human) ligand-binding domain modulation. NR3A LBD differential scanning fluorimetry, Tm shift; 0% = protein alone, 100% = glycine-bound protein. Tm shift relative to glycine control, % at 25 µM. actives 2.5% (n = 340,000);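 active = melting temperature shift of at least 10% of the positive control shift, at one fixed dose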
H9c2 protect = protects H9c2 cardiomyocytes from peroxide injury | H2O2 injury protection, ATPLite, 2 h | protection from H2O2 cell death, % at 20 µM | actives 0.63% (n = 360,000) | AID 588492;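 active = compounds giving at least 50% protection of heart cells from peroxide-induced death in the single-dose screen, raw or plate-pattern-corrected value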
SUMO Mot1 rescue = SUMOylation pathway inhibition by Mot1-301 growth rescue; S. cerevisiae Mot1-301 growth rescue, ATP luminescence, 38.5C; percent above DMSO median, 100 means doubled; actives 1% (n = 320,000); growth rescue, % at 18.8 µM;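 active = every valid replicate shows activation above 250% relative to neutral control wells; inactive = the rest, any valid replicate at or below 250%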
AI-2 QS mod = Vibrio harveyi AI-2 quorum sensing modulation. actives 0.4% (n = 300,000). Vibrio harveyi JMH597 AI-2 luminescence/OD600 ratio, 9 h; hits give low values; strain lacks LuxN and CqsS sensors; 0 = neutral-control median. activity change, % at 7.5 µM; in the data active = activity change below about -75%, passing the limit was not always enough;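 note: luminescence divided by OD600 gain over 9 h not by final OD600 alone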
JMH597 growth rt = retest: inhibitors of Vibrio harveyi JMH597 growth. actives 1% (n = 750). shares compounds with AI-2 QS mod. growth inhibition, % at 7.5 µM. OD600 absorbance, 9 h; lacks LuxN and CqsS sensors;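 active = every replicate shows growth inhibition above 50%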
BB721 const-QS lum = retest counter-screen: BB721 constitutive quorum sensing luminescence decrease; shares compounds with AI-2 QS mod; Vibrio harveyi BB721 luminescence, 9 h; inhibition, % at 7.5 µM; actives 95% (n = 750);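 active = inhibition above about 80% in every replicate, not just on average, limit read from the data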
BB721 growth = retest Vibrio harveyi BB721 growth inhibition. growth inhibition, % at 7.5 µM. shares compounds with AI-2 QS mod. actives 3% (n = 750). AID 2728. OD600 absorbance, 9 h;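 active = every replicate shows growth inhibition above 50%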
JMH597 AI-2 mod = Vibrio harveyi AI-2 signaling luminescence modulation – JMH597 strain, confirmation; shares compounds with AI-2 QS mod; actives 97% (n = 750); inhibition, % at 7.5 µM; Vibrio harveyi JMH597 AI-2 quorum sensing luminescence, 9 h; luxN and CqsS knockout, AI-2 only;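 active = every replicate shows more than 75% inhibition of signal versus neutral control wells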
Hits are given with their value; 0 = inactive; ? = inconclusive; - = no result given.

SMILES	AHR activator	NTR1 agonist	GRIN3A LBD mod	H9c2 protect	SUMO Mot1 rescue	AI-2 QS mod	JMH597 growth rt	BB721 const-QS lum	BB721 growth	JMH597 AI-2 mod
CCN(C1CCCCC1)S(=O)(=O)CCNC(=O)c1ccccc1	0	0	0	0	0	0	-	-	-	-
COc1ccccc1N1CCN(/N=C/c2cc([N+](=O)[O-])ccc2Cl)CC1	0	0	0	0	0	0	-	-	-	-
O=C(c1cc2cc(Cl)ccc2[nH]1)N1CCN(Cc2ccc3c(c2)OCO3)CC1	0	0	0	0	0	-94	0	98	0	99
Cc1ccccc1NC(=S)N/N=C/c1ccc(O)cc1O	0	0	0	0	0	0	-	-	-	-
Clc1cccc(CSc2ccc(-c3cccnc3)nn2)c1	0	0	0	0	0	-91	0	97	0	98
COc1cccc(OCc2cc(C(=O)NCc3ccc4c(c3)OCO4)no2)c1	0	0	0	0	0	?	0	92	?	96
CCN1C(=O)[C@@H]2Cc3c([nH]c4ccccc34)C(c3ccc(OC)cc3)N2C1=S (some centres undefined)	0	0	0	0	0	0	-	-	-	-
O=C(C1CCC(=O)N(C2CCCC2)C1)N1CCC(Oc2ccccc2Cl)CC1 (centres undefined)	0	0	0	0	0	0	-	-	-	-
N#Cc1nc(-c2ccccc2F)oc1NCc1ccccc1	0	0	0	0	0	-90	0	96	0	97
CSc1ccc(S(=O)(=O)N2CCC(C(=O)NCc3ccco3)CC2)cc1	0	0	0	0	0	-90	0	0	0	100
O=C(CSc1ccc(-c2ccc(F)cc2)nn1)NCCc1ccccc1	0	0	0	0	0	0	-	-	-	-
CCCCNC(=O)COC(=O)c1ccc(NS(=O)(=O)c2ccc3c(c2)OCCO3)cc1	0	0	0	0	0	-92	0	98	0	99
Cc1ccc(NC(=O)C2(C)CCN2C(=O)Cc2ccccc2Cl)cc1C (centres undefined)	-	-	-	0	-	-	-	-	-	-
O=C(/C=C/c1ccccc1Br)c1ccc2c(c1)OCO2	0	0	0	0	0	0	-	-	-	-
Fc1ccc(-c2nnc(CSc3nnc(-c4cccs4)o3)o2)cc1	0	0	0	0	0	0	-	-	-	-
COc1ccc(S(=O)(=O)N2CCOCC2)cc1NC(=O)CN1C(=O)NC2(CCCCC2C)C1=O (centres undefined)	0	0	0	0	0	-	-	-	-	-
N/C(=N\OC(=O)COc1ccccc1)c1cccnc1	0	0	0	0	0	-88	0	95	0	97
O=C(/C=C/c1cccc(Cl)c1)NCc1cccs1	0	0	0	0	0	-83	0	90	0	91
O=C(Cc1ccc(Br)cc1)Nc1ccc(S(=O)(=O)NCC2CCCO2)cc1 (centres undefined)	0	0	0	0	0	-96	0	99	0	99
N/C(=N\OC(=O)CC1CCCCC1)c1cccc(Br)c1	0	0	0	0	0	-80	0	96	0	96
Fc1ccc(CSc2nnc(-c3cccs3)o2)cc1	0	0	0	0	0	-89	0	97	0	97
CN(C)S(=O)(=O)c1ccc(NC(=O)COc2ncnc3c2cnn3-c2ccccc2)cc1	0	0	0	0	0	?	0	91	0	95
CC(C)(C)c1nnc(NC(=O)Nc2ccc(Cl)cc2)s1	0	0	0	0	0	0	-	-	-	-
O=C(NC1CCN(S(=O)(=O)c2cccc(Cl)c2)CC1)C1CCCCC1	0	0	0	0	0	0	-	-	-	-
c1ccc2c(CSc3nnc(-c4ccncc4)o3)cccc2c1	0	0	0	0	0	-83	0	94	0	96
SMILES	AHR activator	NTR1 agonist	GRIN3A LBD mod	H9c2 protect	SUMO Mot1 rescue	AI-2 QS mod	JMH597 growth rt	BB721 const-QS lum	BB721 growth	JMH597 AI-2 mod
O=C(Cc1sc(-c2ccccc2Cl)nc1-c1ccccc1)Nc1ccccc1	0	0	0	0	0	0	-	-	-	-
CCN(CC)CC(=O)Nc1c2c(nc3ccccc13)N(C)CC2	0	0	0	0	0	0	-	-	-	-
Cc1ccc(O)c(NC(=O)CSc2ccc(Cl)cc2)c1	0	0	0	0	0	-87	0	93	0	95
COc1cccc(/C=C/C(=O)NCc2ccc3c(c2)OCO3)c1	0	0	0	0	0	-86	0	95	0	96
OC[C@@H]1CN(Cc2ccc(Cl)cc2)C[C@H](n2cnc3c(N4CCCC4)ncnc32)O1	-	-	-	0	-	-	-	-	-	-
COc1cccc(-c2nnc(NC(C)=O)o2)c1	0	0	0	0	0	0	-	-	-	-
Brc1cccc(CSc2nnc(-c3ccncc3)o2)c1	0	0	0	0	0	-85	0	95	0	96
COc1ccc(CCNC(=O)c2ccc([N+](=O)[O-])cc2Cl)cc1OC	0	0	0	0	0	0	-	-	-	-
O=C(CNC(=O)c1cccs1)N/N=C/c1ccc(Cl)cc1	0	0	0	0	0	-87	0	96	0	96
CC(C)c1ccc(NC(=O)CSc2nc3ncccc3[nH]2)cc1	0	0	0	0	0	-83	0	93	0	95
CN(C)CCNc1ccc(Cl)cc1[N+](=O)[O-]	0	0	0	0	0	0	-	-	-	-
O=C(Nc1ccc(S(=O)(=O)N2CCCC2)cc1)C1CCCCC1	0	0	0	0	0	-83	0	93	0	96
CC(C)OC(=O)c1ccc(NC(=O)CSc2nc3ncccc3[nH]2)cc1	0	0	0	0	0	-85	0	96	0	98
COc1ccc(N(CC(=O)NC2CC3CCC2C3)S(=O)(=O)c2ccc(C)cc2)cc1Cl (centres undefined)	-	-	-	0	-	-	-	-	-	-
CC(C)NC(=O)c1ccc(COc2cccc3ccccc23)o1	-	-	-	0	-	-	-	-	-	-
COc1ccc(N2CCN(CC(=O)Nc3nc(C)cs3)CC2)cc1	0	0	0	0	0	0	-	-	-	-
Cc1c(C(C)NC(=O)c2cc(COc3cccc4cnccc34)on2)cnn1C (centres undefined)	0	0	0	0	0	-81	0	81	0	88
O=C(Nc1cc(S(=O)(=O)N2CCOCC2)ccc1N1CCCCC1)c1ccccc1Br	0	0	0	0	0	-	-	-	-	-
O=C(NCc1ccc2c(c1)OCO2)Nc1ccc2nsnc2c1	0	0	0	0	0	-85	79	97	0	99
